EBV LMP1 NFkB: inhibitors of Epstein-Barr LMP1-induced NF-kappaB reporter; AID 504558; LMP1-induced NF-kappaB luciferase reporter cells, luminescence; 350,000 tested, 0.69% active; inhibition, % at 12.5 µM; in the data active = inhibition above about 41%;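 note: 0% = neutral control wells and 100% = reference inhibitor control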
Peg3 prom inh: Peg3 promoter activity inhibition | HeLa PEG-Prom luciferase reporter, luminescence, overnight | inhibition, % at 20 µM | 360,000 tested, 1.7% active | AID 588405;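 active = inhibition of at least 50% at 20 µM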
TROY signal inh: inhibitors of TROY-dependent NF-kB signaling. Q293 LMP1-TROYcd NF-kB luciferase reporter, 4 h. inhibition, % at 10 µM. 360,000 tested, 0.98% active. AID 1347056;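 active = compounds whose plate-normalised and pattern-corrected inhibition of the luciferase reporter signal at the single screening dose is 50% or more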
MITF TRPM1 inh: MITF TRPM1 promoter inhibition in SK-MEL-5 cells | AID 488899 | SK-MEL-5 TRPM1 promoter luciferase, 24 h | 330,000 tested, 0.83% active | inhibition, % at 12.5 µM;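 active = mean inhibition across replicates of 60% or more, whatever share of single replicates reaches that level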
HIF-2a block: blocks HIF-2a reporter activity; 786-0 RCC cells HIF-2a reporter, luciferase luminescence, overnight; inhibition, % at 18.8 µM; 360,000 tested, 0.72% active; AID 624352;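 active = inhibition of the luminescence signal of 40% or more relative to plate controls, in a single-dose primary screen at 18.75 µM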
TWEAK Fn14 block: blocks TWEAK-Fn14 interaction in a reporter cell assay | TWEAK-stimulated Fn14 reporter cells, luciferase luminescence, 8 h | inhibition, % at 10 µM | 360,000 tested, 2% active; in the data active = inhibition above about 50%
Starred values were filed as active, the others as inactive; / = not tested or not shown; ! = a repeat was not active. Compounds with a hit are over-represented: about 4% of the library has one in this group of screens.

SMILES	EBV LMP1 NFkB	Peg3 prom inh	TROY signal inh	MITF TRPM1 inh	HIF-2a block	TWEAK Fn14 block
c1cc2cc(-c3c(-c4ccc5c(c4)OCO5)noc3-c3ccsc3)ccc2[nH]1	-48	-100	-52	-39	-183	-22
COC(=O)[C@]1(C)N[C@H](CN(C)S(=O)(=O)c2ccc(F)cc2)[C@@H]2C(=O)N(C)C(=O)[C@@H]21	-15	12	3	-7	5	7
CC(=O)Nc1cccc(-c2ccnc3c2CC(C(=O)Nc2cccc(Oc4ccccc4)c2)O3)c1 (stereo not given)	/	51*	41	/	22	57*
C[C@@H]1CN[C@H](CCO)/C1=C\c1ccccc1	-7	0	-11	-8	5	5
CCNC(=S)Nc1ccc(OCc2nc3ccccc3s2)cc1	-40	-245	-13	-23	-246	6
C=CCn1c(SCC(=O)Nc2cc(C)on2)nc2ccccc21	6	1	-1	/	5	-1
Cc1ccc(-c2cc(C(=O)Nc3ccccc3C(N)=O)c3ccccc3n2)o1	/	52*	-10	/	7	-16
NC(Cc1ccccc1)c1csc(Nc2ccc(C(F)(F)F)cn2)n1 (stereo not given)	/	100*	9	/	5	24
CC(C)(C)N=C1NN=C(c2cc3ccccc3o2)CS1	-29	-222	70*	-26	-184	63*
COC1=C(Nc2ccc(O)cc2)C(=O)c2ccccc2C1=O	1	-36	-18	80*	-100	-5
COc1ccc(N(CC(=O)NCCSCc2ccccc2Cl)S(C)(=O)=O)cc1Cl	-2	20	0	5	7	-4
COc1ccc(C(CCNCc2ccc(F)cc2)c2ccc(F)cc2)cc1 (stereo not given)	-15	80*	11	31	-4	-19
COc1ccccc1-n1cc([C@@H]2C[C@H]3CN(c4ccccc4)C(=O)[C@]34CCCN24)cn1	60*	98*	40	46	-54	80*
Cn1nc(-c2ccc(Cl)cc2)c2cc(C(=O)NCCN3CCOCC3)sc21	-32	5	0	18	6	-29
COc1ccc(C2c3c(ncn(CCCO)c3=N)Oc3ccc4ccccc4c32)cc1OC (stereo not given)	/	23	14	/	7	-19
Cc1cc(Cl)n2c(nc3ccccc32)c1C#N	0	103*	-4	81*	-24	6
Cc1cccnc1C(NC(=O)C1CCN(CCCc2ccccc2)CC1)c1ccc(Cl)cc1 (stereo not given)	/	13	2	/	7	13
O=C(Nc1ccc(S(=O)(=O)N2CCOCC2)cc1)c1cc(-c2cc(Cl)ccc2O)n[nH]1	-5	86*	69*	11	-3	91*
COc1ccc(CNCCc2ccccc2)cc1OCC(N)=O	-1	-9	0	-24	-38	4
COc1ccc(S(=O)(=O)NC(=O)C2(C)CCN2C(=O)CC2CC2)cc1 (stereo not given)	/	-12	5	/	6	-21
CC(OC(=O)c1cc(=O)[nH]c2ccccc12)C(=O)NC1CCCC1 (stereo not given)	-4	8	7	1	16	1
CC[C@@H]1CCC[C@@H](O)[C@@H](C)C(=O)O[C@H](C)[C@@H](C)C/C=C(C)/C(OC)=C\C(=O)N(C)C([C@@H](C)CC)C(=O)N(C)[C@@H](C(C)C)C(=O)N(C)[C@@H](COC)C(=O)N2CCC[C@H]2C(=O)N(C)[C@@H](C(C)C)C(=O)N2CCC[C@H]2C(=O)O1 (stereo not given in full)	/	28	47	/	-38	77*
Cn1nc(N)c2c(-c3ccc(Cl)cc3)c(C#N)c(N)nc21	-1	7	-19	4	29	-6
CCS(=O)(=O)N1N=C(c2ccc(NS(C)(=O)=O)cc2)CC1c1ccccc1 (stereo not given)	3	-10	-38	-16	-20	-3
Cc1cc(C)nc(CCNC(=O)c2cc(COc3ccc(F)cc3F)on2)n1	-5	7	-7	3	12	-5
SMILES	EBV LMP1 NFkB	Peg3 prom inh	TROY signal inh	MITF TRPM1 inh	HIF-2a block	TWEAK Fn14 block
CCc1ccc(-c2nc(CSCC(=O)N3CCN(c4ccccn4)CC3)c(C)o2)cc1	4	45	62*	64*	58*	81*
O=C(Nc1ccccc1)c1cccc(NC(=O)c2ccco2)c1	-1	-8	-3	2	-3	101*
Cc1oc(-c2cc(F)ccc2F)nc1CN1CCN(c2ncnc3ccccc23)CC1	19	15	28	20	26	52*
O=C1C(Cl)=C(NCc2ccco2)C(=O)c2ccccc21	-6	-50	-30	94*	-8	26
CCOc1ccc(NCc2cccn2-c2nnc(N3CCC(C(=O)NCCCN4CC(C)CC(C)C4)CC3)s2)cc1 (stereo not given)	-8	43	4	90*	5	12
Cn1cnc([N+](=O)[O-])c1Sc1nc2ccccc2[nH]1	/	6	3	/	28	10
Cc1ccccc1NC(=O)c1cccc2nc3ccccc3nc12	5	33	15	66*	-10	5
COCc1ccc(C(=O)N2CCCC(N3CCN(c4cccc(Cl)c4)CC3)C2)s1 (stereo not given)	3	-3	-1	/	-28	7

Compound activity from PubChem.
